Molecular target: AMP-activated protein kinase, AMPK (Homo sapiens) (UniProt P54646+O43741+P54619+Q9UGJ0+Q9Y478+Q13131+Q9UGI9)
Assay: AMP-dependent Kinase enzyme assay. An in vitro enzyme assay that detects ADP turnover that is directly proportional to AMPK activity. This uses naive AMPK that is activated during the assay with MK-8722
Assay type: functional
Design: scale not given: direction of the effect not stated beside the values
Conditions: 30 µM

Compared with Cc1nc(N)c2ccc(C3CCCN3)nc2n1 (stereo not given), CCc1ccc2nc(C)cc(C(=O)N[C@@H]3CCCNC3)c2c1 is lower in Percent Effect: 10.9% for the first, -2.76% for the second.

First: O=C1CCC(C(=O)N2CCC(Cn3cc(C4CCCC4)nn3)CC2)=NN1
Second: CC(C)Cc1cc(C(=O)N2CCC(N3CCCC3)CC2)cc(O)n1
The Percent Effect of the first is lower: -8.82% for the first, 1.87% for the second.

Compared with CC(=O)Nc1ccc(CNC(=O)CNCc2sc(C)nc2C)cc1, CNC(=O)Cc1ccc(NC(=O)NCC(C)c2ncc(C)s2)cc1 (stereo not given) is lower in Percent Effect: 3.71% for the first, -3.25% for the second.

Going from CCN1CC(c2ccccc2)CC2(CCN(Cc3ncc[nH]3)CC2)C1 (stereo not given) to CN1CC2(CCN(CCCOCc3ccccc3)CC2)OC1=O, the Percent Effect rises from -6.2% to 2.54%.

Going from Cc1noc(-c2ccc(N(C)Cc3ccncn3)nc2)n1 to CN(CCc1ccncc1)c1cnn(C)c(=O)c1Br, the Percent Effect falls from 0.463% to -1.01%.

Going from COC(CNC(=O)c1ccc(NC(C)=O)cc1)c1cccc(Cl)c1 (stereo not given) to CN(C)c1cccc(C(=O)Nc2cnn(Cc3ccncc3)c2)c1, the Percent Effect falls from 1.2% to -4.34%.

Compared with Cc1cc(C)n2c(CNCc3ccc(OC(F)F)cc3)cnc2n1, CC(C)(C)Oc1ccc(NCC(=O)NCc2ccco2)cc1 is higher in Percent Effect: -12.4% for the first, 9.8% for the second.

First: CS(=O)(=O)CCN1CCSCC1c1ccc(Cl)cc1 (stereo not given)
Second: Cc1ccnc(C2CCN(CCCOc3ccccc3F)C2)n1 (stereo not given)
The Percent Effect of the first is lower: -2.02% for the first, 6.41% for the second.

Compared with Cc1cccc(N2CCN(C(=O)CNCCn3cccn3)CC2)c1, COC(=O)C1CCN(C(=O)Cn2ccc(-c3ccc(F)cc3)n2)CC1 is higher in Percent Effect: -3.32% for the first, -0.768% for the second.

First: Cc1nn(C)c(C)c1C1CCCN1C(=O)c1ccc(C(N)=O)s1 (stereo not given)
Second: Cc1ncc(C(=O)N2CCCC2c2c(C)nn(C)c2C)s1 (stereo not given)
The Percent Effect of the first is lower: -0.19% for the first, 1.37% for the second.

First: COc1ccc(C(=O)NCC2CCCN(C3CCOCC3)C2)c(O)c1 (stereo not given)
Second: O=C(c1cc(C2CC2)on1)N1C[C@H]2CC[C@](O)(c3ccc(F)cc3)[C@H]2C1
The Percent Effect of the first is higher: 14.3% for the first, 12.8% for the second.

Compared with N#Cc1c(N)nc2c(c1-c1c[nH]nc1C1CCCCC1)CNCC2, c1ccc2oc(N3CCC(c4nncn4C4CC4)CC3)nc2c1 is lower in Percent Effect: 17.6% for the first, 8.44% for the second.

First: CNc1nc(C(=O)N2CCCn3nc(C(=O)N4CCCC4)cc3C2)cs1
Second: COc1c(C2CCCN2CC(=O)N(C)c2nccs2)c(C)nn1C (stereo not given)
The Percent Effect of the first is higher: 10.6% for the first, 5.92% for the second.

Compared with Cc1ncsc1CCN(C)C(=O)CCc1nc2cccnc2n1C, Cc1nc(NC(=O)C(C)N(C)Cc2cccc(C#N)c2)sc1C (stereo not given) is higher in Percent Effect: -7.17% for the first, 7.53% for the second.

Compared with Cc1noc(C)c1CCCNC(=O)Nc1ccc2c(c1)COC2, Cc1ccccc1NC(=O)CCNC(=O)c1ccoc1 is lower in Percent Effect: 16.7% for the first, -10.8% for the second.

Going from CCOC(=O)c1n[nH]cc1CN1CCOC(Cc2ccc(F)cc2)C1 (stereo not given) to Fc1ccc(OCCCNC2=NCCCN2)cc1, the Percent Effect falls from 1.89% to 0.73%.

Compared with CC(C)(CNC(=O)c1ccco1)NC(=O)OC(C)(C)C, CN(C)c1cccc(C(=O)Nc2cnn(CC(N)=O)c2)c1 is higher in Percent Effect: -6.6% for the first, 3.58% for the second.

First: Cc1cc(C)nc(NC2CCN(CCOC(C)C)CC2)n1
Second: CC(Oc1ccc2c(c1)OCO2)C(=O)N1CCC(c2ncc[nH]2)CC1 (stereo not given)
The Percent Effect of the first is higher: 7.53% for the first, 4.41% for the second.

Compared with Cn1cnc(S(=O)(=O)N2C[C@@H]3CC[C@H](C2)N(Cc2ccccn2)C3)c1, CN(C)C1CCN(c2cc(-c3ccccc3)nc3ccnn23)C1 (stereo not given) is lower in Percent Effect: 84.4% for the first, -0.347% for the second.

First: CN(CCc1ccccc1)Cc1c(C2CCNCC2)[nH]c2ncccc12
Second: COc1ncc(NCc2cccc(C#N)c2)cc1C(N)=O
The Percent Effect of the first is lower: 7.86% for the first, 8.6% for the second.

Source: ChEMBL document CHEMBL3988442, “University of Dundee, Small-Polar-MMV Screening Library” (2021)
